The target in assay [1] is Ephrin type-A receptor 4 (Homo sapiens) (UniProt P54764). The note with it: at 1 µM.
The target of assay [2] is Ephrin type-A receptor 7 (Homo sapiens) (UniProt Q15375). The following applies: at 10 µM.
In assay [3] the target is T1, Ephrin type-A receptor 8 (Homo sapiens) (UniProt P29322).
T1 sequence (whole entry): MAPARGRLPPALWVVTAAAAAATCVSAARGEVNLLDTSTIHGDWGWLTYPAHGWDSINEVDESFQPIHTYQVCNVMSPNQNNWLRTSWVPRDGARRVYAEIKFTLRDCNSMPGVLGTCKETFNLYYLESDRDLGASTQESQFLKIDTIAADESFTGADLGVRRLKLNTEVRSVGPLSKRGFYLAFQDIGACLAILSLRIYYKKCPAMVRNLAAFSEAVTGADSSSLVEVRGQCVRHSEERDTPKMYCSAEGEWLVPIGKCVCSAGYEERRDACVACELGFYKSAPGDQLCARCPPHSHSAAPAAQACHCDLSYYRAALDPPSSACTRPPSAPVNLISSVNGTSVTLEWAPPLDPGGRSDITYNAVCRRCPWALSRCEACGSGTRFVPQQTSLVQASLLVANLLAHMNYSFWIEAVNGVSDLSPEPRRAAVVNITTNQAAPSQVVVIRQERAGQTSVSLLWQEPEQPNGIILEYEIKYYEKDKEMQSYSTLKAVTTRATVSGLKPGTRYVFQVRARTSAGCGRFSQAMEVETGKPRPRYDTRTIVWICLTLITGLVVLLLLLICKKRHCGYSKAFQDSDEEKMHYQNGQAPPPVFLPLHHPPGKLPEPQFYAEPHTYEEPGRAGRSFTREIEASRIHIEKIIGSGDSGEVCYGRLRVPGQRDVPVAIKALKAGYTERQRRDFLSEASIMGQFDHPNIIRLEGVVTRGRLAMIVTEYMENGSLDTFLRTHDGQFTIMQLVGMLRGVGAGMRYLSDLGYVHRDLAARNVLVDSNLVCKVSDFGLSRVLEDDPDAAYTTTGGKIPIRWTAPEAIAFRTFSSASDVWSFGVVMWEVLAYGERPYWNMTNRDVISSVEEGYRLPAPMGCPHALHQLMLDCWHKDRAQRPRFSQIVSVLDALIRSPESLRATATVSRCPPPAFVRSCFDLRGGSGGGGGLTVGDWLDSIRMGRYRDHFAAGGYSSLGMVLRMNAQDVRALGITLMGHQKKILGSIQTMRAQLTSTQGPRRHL
The following applies: at 1 µM.

Assay [4] concerns the target T1, Ephrin type-A receptor 8 (Homo sapiens). The following applies: at 10 µM.
The target of assay [5] is T2, Ephrin type-B receptor 1 (Homo sapiens) (UniProt P54762).
T2 sequence (whole entry): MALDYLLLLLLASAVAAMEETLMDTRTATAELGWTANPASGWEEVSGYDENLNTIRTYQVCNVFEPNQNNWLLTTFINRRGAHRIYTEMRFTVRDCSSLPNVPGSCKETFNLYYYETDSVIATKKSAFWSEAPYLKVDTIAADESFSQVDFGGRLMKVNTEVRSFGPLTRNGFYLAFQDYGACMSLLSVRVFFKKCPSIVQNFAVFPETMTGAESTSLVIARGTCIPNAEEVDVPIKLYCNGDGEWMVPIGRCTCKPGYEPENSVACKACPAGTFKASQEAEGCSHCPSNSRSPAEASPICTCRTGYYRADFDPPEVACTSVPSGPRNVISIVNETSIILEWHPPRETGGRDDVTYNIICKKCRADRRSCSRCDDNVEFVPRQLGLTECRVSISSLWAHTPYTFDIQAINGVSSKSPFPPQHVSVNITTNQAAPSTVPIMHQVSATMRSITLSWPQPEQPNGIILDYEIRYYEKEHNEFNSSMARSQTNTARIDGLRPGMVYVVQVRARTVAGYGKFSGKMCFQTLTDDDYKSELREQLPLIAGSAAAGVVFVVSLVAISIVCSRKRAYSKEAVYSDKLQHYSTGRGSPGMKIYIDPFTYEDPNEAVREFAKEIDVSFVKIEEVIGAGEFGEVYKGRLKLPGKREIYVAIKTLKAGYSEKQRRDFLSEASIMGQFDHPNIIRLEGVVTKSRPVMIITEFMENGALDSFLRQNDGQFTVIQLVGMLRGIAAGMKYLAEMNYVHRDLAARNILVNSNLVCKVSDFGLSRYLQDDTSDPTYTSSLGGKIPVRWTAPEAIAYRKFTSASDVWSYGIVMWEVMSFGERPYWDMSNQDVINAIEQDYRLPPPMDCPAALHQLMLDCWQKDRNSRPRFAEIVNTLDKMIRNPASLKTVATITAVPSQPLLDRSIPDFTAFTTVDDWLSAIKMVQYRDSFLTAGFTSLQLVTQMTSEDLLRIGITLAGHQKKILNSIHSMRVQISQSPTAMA
The following applies: at 10 µM.

In assay [6] the target is T3, Ephrin type-B receptor 3 (Homo sapiens) (UniProt P54753).
T3 sequence (whole entry): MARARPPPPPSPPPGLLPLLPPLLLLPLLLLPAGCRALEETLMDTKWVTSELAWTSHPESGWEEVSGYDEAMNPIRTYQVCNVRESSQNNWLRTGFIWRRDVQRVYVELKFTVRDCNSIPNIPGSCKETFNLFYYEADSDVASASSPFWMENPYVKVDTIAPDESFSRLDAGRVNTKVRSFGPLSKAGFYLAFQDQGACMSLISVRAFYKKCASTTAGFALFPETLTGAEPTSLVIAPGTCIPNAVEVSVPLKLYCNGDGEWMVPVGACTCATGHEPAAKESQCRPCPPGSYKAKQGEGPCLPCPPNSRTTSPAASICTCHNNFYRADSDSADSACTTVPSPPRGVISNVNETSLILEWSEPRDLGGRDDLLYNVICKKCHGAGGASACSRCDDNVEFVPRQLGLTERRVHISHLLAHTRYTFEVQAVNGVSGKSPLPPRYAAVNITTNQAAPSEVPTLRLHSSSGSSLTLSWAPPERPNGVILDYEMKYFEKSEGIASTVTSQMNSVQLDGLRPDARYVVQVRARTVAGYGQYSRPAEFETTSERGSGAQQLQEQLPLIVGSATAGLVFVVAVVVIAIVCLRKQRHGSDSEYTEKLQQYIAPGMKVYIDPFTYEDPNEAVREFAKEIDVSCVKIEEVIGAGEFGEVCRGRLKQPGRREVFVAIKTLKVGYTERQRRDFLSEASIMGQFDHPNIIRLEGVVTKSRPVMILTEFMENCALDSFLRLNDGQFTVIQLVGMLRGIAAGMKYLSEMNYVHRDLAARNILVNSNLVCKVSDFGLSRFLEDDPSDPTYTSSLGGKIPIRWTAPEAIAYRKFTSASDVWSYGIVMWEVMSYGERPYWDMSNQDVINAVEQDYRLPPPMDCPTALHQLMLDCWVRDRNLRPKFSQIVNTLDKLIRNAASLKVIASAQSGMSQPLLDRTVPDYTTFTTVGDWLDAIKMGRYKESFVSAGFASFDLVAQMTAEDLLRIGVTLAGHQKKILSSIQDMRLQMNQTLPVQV
The note with it: at 1 µM.

The target in assay [7] is T3, Ephrin type-B receptor 3 (Homo sapiens). The note with it: at 10 µM.
Assay [8] concerns the target T4, Ephrin type-B receptor 4 (Homo sapiens) (UniProt P54760).
T4 sequence (whole entry): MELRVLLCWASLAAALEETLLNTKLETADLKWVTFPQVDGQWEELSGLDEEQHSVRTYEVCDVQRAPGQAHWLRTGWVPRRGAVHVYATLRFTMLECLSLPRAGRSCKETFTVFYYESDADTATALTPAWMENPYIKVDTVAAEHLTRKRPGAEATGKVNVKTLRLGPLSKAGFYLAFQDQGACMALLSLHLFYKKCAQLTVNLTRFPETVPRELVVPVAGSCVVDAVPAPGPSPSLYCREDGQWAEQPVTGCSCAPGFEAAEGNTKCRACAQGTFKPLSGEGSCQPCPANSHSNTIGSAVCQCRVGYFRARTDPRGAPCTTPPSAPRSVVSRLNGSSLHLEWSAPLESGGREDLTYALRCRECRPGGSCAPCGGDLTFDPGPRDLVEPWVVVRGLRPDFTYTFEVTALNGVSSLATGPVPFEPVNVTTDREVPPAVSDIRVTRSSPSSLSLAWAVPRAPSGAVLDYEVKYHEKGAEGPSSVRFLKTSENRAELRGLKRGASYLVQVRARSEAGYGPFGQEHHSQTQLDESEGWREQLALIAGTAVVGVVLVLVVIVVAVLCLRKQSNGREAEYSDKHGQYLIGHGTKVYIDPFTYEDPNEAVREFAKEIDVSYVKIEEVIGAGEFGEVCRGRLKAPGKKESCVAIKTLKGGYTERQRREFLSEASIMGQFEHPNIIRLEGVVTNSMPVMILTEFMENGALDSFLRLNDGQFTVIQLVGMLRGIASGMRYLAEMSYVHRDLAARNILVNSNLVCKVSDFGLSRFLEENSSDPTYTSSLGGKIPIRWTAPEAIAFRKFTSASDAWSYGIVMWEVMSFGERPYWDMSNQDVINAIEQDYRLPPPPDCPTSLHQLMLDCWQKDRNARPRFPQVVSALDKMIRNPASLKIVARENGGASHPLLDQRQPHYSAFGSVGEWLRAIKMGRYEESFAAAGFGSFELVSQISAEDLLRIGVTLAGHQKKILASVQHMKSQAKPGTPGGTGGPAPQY
The note with it: at 1 µM.

For assay [9], the target named is T4, Ephrin type-B receptor 4 (Homo sapiens). The following applies: at 10 µM.
Assay [10] addresses Receptor tyrosine-protein kinase erbB-4 (Homo sapiens) (UniProt Q15303). The note with it: at 1 µM.
Assay [11] shares this target. The note with it: at 10 µM.
The target in assay [12] is Focal adhesion kinase 1 (Homo sapiens) (UniProt Q05397). The note with it: at 1 µM.
Assay [13] has as its target T5, Ephrin type-A receptor 3 (Homo sapiens) (UniProt P29320).
T5 sequence (whole entry): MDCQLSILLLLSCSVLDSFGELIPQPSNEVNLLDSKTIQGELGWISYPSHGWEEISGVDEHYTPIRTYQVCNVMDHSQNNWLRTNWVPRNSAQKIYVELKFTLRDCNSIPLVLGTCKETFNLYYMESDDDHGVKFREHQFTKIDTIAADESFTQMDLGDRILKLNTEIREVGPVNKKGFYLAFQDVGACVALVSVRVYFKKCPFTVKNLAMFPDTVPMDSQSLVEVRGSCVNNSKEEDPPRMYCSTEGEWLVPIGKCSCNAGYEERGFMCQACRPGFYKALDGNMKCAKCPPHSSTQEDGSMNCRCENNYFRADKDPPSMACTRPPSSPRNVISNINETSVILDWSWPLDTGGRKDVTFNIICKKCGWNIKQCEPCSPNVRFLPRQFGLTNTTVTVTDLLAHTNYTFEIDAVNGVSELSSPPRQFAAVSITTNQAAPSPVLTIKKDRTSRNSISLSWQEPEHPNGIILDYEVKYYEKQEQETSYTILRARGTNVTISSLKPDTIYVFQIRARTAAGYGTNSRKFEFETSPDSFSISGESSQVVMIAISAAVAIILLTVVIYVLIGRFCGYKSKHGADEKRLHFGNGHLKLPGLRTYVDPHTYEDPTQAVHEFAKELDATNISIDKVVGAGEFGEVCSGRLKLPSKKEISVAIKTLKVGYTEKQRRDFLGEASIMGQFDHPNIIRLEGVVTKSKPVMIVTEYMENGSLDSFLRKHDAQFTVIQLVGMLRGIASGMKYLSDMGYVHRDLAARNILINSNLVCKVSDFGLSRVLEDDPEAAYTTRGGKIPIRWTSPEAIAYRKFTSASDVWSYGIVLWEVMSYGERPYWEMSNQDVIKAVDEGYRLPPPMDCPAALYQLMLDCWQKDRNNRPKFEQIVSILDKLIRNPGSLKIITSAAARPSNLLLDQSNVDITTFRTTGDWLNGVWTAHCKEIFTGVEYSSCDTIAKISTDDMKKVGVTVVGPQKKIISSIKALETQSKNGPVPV
The following applies: at 10 µM.

Assay [14] has as its target Ephrin type-A receptor 5 (Homo sapiens) (UniProt P54756). The note with it: at 1 µM.
The target is the same in assay [15]. The following applies: at 10 µM.
In assay [16] the target is Ephrin type-A receptor 7 (Homo sapiens) (UniProt Q15375). The note with it: at 1 µM.
The target of assay [17] is T2, Ephrin type-B receptor 1 (Homo sapiens). The note with it: at 1 µM.

Broadly, the residual activity is the signal under treatment as a percentage of the control signal.

Ephrin type-A receptor 7 (Homo sapiens), sequence (Q15375 28-998 limits assumed): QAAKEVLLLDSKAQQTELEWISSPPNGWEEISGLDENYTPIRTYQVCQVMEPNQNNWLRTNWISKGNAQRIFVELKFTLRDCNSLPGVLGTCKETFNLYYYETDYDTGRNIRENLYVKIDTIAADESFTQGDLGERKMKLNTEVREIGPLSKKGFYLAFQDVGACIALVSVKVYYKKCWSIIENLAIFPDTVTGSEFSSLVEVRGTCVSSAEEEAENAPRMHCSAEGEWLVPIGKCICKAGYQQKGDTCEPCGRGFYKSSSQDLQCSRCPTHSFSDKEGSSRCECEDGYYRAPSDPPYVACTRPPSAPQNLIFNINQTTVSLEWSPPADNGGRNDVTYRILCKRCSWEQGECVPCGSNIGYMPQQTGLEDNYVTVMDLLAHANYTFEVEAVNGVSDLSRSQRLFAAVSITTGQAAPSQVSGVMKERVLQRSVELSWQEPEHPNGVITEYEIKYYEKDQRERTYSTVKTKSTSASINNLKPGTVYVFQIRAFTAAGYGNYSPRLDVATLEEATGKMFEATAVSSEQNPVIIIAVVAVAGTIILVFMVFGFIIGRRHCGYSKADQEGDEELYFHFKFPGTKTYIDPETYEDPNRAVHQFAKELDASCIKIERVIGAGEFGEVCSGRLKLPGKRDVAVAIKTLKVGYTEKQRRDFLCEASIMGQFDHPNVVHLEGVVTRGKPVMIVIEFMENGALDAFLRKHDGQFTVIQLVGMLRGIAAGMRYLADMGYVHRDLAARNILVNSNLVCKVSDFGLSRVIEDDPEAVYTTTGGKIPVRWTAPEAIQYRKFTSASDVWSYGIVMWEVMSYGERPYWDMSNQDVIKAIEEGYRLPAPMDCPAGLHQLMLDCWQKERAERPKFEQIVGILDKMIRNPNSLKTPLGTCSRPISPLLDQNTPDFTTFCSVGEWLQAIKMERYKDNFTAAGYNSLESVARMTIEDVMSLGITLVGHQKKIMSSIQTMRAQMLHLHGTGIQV
Receptor tyrosine-protein kinase erbB-4 (Homo sapiens), sequence (Q15303 whole entry): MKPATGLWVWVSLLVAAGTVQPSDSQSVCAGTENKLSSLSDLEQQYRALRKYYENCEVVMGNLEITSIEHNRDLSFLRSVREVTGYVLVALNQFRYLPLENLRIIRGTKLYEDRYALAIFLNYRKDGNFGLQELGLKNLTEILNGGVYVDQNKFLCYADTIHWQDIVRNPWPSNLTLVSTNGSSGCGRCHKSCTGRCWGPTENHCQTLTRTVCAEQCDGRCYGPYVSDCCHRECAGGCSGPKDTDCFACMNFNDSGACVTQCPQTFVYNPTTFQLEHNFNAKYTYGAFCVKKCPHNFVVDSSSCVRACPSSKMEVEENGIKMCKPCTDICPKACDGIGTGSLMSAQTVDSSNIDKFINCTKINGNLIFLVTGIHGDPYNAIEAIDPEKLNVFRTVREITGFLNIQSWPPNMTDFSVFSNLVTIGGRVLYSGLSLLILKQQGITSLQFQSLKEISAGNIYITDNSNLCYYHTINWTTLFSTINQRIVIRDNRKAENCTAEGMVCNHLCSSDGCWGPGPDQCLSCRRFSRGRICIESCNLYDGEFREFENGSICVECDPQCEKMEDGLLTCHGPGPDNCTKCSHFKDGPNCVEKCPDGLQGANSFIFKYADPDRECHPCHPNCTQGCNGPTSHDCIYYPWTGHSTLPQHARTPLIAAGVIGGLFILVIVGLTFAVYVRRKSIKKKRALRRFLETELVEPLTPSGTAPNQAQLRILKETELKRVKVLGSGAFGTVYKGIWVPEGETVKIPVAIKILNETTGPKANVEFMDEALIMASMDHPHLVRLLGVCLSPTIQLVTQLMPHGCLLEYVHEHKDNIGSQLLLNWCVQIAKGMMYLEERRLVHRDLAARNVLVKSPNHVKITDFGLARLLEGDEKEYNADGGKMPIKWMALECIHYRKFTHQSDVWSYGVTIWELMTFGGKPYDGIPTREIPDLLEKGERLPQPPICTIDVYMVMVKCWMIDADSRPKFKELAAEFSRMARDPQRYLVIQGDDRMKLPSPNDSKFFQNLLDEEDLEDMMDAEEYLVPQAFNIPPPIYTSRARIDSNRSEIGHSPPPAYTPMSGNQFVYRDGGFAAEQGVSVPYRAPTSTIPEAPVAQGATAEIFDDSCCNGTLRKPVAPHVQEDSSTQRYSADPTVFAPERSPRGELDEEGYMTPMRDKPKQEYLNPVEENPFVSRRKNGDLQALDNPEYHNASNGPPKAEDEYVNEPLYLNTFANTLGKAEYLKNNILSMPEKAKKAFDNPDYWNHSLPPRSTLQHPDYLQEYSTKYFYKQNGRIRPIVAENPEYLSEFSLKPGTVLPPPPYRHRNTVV
Ephrin type-A receptor 5 (Homo sapiens), sequence (P54756 whole entry): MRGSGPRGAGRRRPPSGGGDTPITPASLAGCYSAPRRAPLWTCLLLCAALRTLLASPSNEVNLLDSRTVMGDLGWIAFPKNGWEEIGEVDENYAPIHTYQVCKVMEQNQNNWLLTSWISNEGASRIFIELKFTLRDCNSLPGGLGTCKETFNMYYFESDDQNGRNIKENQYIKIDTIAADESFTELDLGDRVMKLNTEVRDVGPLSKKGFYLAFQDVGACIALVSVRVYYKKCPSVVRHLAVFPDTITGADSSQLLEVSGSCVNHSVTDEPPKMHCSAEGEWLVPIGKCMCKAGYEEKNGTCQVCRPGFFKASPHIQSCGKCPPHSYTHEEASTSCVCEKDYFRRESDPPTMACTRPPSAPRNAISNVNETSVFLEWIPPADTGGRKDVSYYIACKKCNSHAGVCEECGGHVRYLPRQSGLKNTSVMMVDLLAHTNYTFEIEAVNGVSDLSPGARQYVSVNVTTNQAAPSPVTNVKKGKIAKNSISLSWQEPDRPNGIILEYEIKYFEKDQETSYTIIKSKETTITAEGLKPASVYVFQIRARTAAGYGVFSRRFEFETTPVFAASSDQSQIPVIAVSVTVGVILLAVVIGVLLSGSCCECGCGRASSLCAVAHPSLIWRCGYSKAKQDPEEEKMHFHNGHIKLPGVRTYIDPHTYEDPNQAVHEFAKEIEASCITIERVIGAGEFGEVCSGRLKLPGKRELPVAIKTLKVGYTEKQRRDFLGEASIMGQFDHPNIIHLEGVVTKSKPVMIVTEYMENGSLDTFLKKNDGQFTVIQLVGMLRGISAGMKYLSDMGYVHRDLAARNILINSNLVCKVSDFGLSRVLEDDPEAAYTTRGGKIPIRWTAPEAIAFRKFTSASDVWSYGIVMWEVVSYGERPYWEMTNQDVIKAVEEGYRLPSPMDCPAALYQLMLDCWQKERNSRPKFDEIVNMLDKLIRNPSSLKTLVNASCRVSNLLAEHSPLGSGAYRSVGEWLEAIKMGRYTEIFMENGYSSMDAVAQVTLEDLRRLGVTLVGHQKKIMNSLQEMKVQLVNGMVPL
Focal adhesion kinase 1 (Homo sapiens), sequence (Q05397 2-1052 limits assumed): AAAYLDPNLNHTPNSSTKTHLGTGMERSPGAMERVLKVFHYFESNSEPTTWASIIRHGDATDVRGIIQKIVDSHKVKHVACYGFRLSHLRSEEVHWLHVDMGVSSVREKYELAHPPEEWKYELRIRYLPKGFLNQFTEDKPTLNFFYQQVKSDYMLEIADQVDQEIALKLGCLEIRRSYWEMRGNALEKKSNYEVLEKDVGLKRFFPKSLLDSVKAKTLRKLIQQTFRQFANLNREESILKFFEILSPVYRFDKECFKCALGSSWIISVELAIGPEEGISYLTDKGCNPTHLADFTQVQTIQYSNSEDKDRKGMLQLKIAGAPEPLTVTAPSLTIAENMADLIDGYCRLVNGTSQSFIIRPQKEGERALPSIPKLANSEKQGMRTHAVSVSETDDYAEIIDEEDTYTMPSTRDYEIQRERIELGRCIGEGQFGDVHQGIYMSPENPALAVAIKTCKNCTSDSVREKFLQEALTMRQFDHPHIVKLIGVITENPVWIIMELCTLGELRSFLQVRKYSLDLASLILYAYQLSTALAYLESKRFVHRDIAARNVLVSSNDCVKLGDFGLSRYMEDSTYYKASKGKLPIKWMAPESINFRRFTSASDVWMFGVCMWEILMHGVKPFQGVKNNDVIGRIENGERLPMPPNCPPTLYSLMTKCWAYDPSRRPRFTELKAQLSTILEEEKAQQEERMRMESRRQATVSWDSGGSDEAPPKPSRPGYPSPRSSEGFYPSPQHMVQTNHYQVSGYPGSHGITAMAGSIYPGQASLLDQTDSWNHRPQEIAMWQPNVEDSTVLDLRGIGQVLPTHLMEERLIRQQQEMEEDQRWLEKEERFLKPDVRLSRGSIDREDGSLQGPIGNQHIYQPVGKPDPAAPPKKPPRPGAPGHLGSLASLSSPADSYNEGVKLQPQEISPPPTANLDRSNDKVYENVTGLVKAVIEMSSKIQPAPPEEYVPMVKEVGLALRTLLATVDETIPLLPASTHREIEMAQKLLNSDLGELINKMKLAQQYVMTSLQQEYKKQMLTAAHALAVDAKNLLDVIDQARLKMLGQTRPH

`N#C/C(=C1/Nc2ccccc2S1)c1ccnc(NCCc2cccnc2)n1`: the residual activity in assay [1] is 123%; in assay [2], 77%; in assay [3], 98%; in assay [4], 83%; in assay [5] it was 55%; in [6], 141% (inactive). Besides, the residual activity in assay [7] is 74%; in [8], 72%; in assay [9], 73%; in [10], 88%; in assay [11] it was 61%; in [12], 100%.
Turning to `O=c1cc(N2CCOCC2)oc2c(-c3ccccc3)cccc12`, the residual activity in assay [13] came out at 77%; in assay [2] it was 79%; in [10], 79%; in [11], 65%.
Turning to `COc1ccc(Cl)cc1NC(=O)Nc1cc(C)nc2ccccc12`, the residual activity in assay [14] came out at 97%; in [15] it was 86%; in assay [16] it was 83%; in assay [2] it was 56%; in assay [17], 88%; in assay [5] it was 68%. Also, the residual activity stood at 96% in assay [8]; 100% in [9]; 96% in assay [10]; 80% in assay [11]; 127% in assay [12].

These data come from ChEMBL document CHEMBL2218924, “A broad activity screen in support of a chemogenomic map for kinase signalling research and drug discovery” (Biochem J, 2013).
